Pol kappa inh = inhibitors of human DNA polymerase kappa. Potency, µM (top dose mostly 107 µM), most hits filed as inhibitors. 0.53% of 400,000 active. Q9UBT6. purified Pol kappa, fluorescent DNA synthesis assay, 10 min
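Inhibition of 10 nM Pol kappa is measured by a fluorescent read-out at 0 and 10 min following addition of 50 nM substrate (final), with a 15-min room-temperature compound preincubation.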
WRN helicase inh = WRN helicase (human) inhibition | Q14191 | Potency, µM (highest dose often 114 µM), usual class: inhibitors | 0.46% of 360,000 active | WRN helicase unwinding, fluorescent forked duplex, kinetic; further: nearly all actives have a fitted effect of over 55% in size
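WRN at 20 nM final preincubated with compound 15 min at room temperature; reaction started with 100 nM fluorophore/quencher forked duplex oligonucleotide and 2 mM ATP final. Unwinding followed kinetically by red fluorescence (ex 525, em 598 nm).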
POLB inh = inhibitors of human DNA polymerase beta; Potency, µM (doses to about 114 µM), most hits filed as inhibitors; AID 485314; 1.3% of 340,000 active; P06746; Pol beta primer extension/strand displacement, fluorescence kinetic
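Pol beta (10 nM) and compounds were preincubated 15 min at room temperature, then 50 nM substrate (final) started primer extension/strand displacement. Reads were taken at 0 and 10 min; concentration-response data were fitted to a four-parameter Hill equation.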
FEN1 inhibitor = blocks human flap endonuclease 1; P39748; Recombinant FEN1 flap cleavage, fluorescence, 15 min; Potency, µM (titrated, usually from 114 µM), actives largely listed as inhibitors; 0.35% of 390,000 active; further: nearly all actives have a fitted effect of over 65% in size
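Recombinant FEN1 (10 nM) was preincubated with pin-transferred compounds for 15 min at room temperature, then flap DNA substrate (50 nM final) was added. Plates were read at 0 and 15 min, and normalized concentration–response data were fitted to a four-parameter Hill equation.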
POLI inh = DNA polymerase iota (human) inhibition | Potency, µM (doses to about 115 µM), most hits filed as inhibitors | AID 588590 | Q9UNA4 | Pol iota fluorescent replication assay, 10 min | 1% of 390,000 active
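Fluorescent replication assay read twice, at 0 min and 10 min after adding 50 nM (final) substrate. Enzyme (10 nM) and compounds were first incubated 15 min at room temperature; enzyme-free buffer wells were negative controls.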
POLH inh = inhibitors of human DNA polymerase eta | Q9Y253 | recombinant Pol eta, fluorescent DNA replication assay | Potency, µM (top dose mostly 114 µM), most hits filed as inhibitors | 1.2% of 390,000 active | AID 588591
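Pol eta at 10 nM preincubated with compounds 15 min at room temperature; reaction started with fluorescent substrate (50 nM final) and read kinetically at 0 and 10 min.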
Large screens that a line does not name were inactive. Sampled rows, rich in hits. Any-hit rate of the full collection: about 2.4%. The call rests on the fitted dose curve; in most records, active means well fitted curve in the direction sought with a large enough effect; inconclusive means small, poorly fitted or top-dose-only effect, or another doubt; inactive means no such curve, though single readings can be large; an effect the other way counts as inactive or inconclusive.

C=CCn1c(NS(=O)(=O)c2ccccc2)c(S(=O)(=O)c2ccc(C)cc2)c2nc3ccccc3nc21	POLB inh inconclusive, POLI inh 3.2µM, POLH inh 89µM
Cc1ccccc1N=Cc1cccc(O)c1O	Pol kappa inh 10µM, WRN helicase inh 11.2µM, POLB inh 3.55µM, FEN1 inhibitor 50.1µM, POLI inh inconclusive, POLH inh inconclusive
Cc1ccc(C)c(NC(=O)CSc2sc3c(O)cc(=O)[nH]c3c2C#N)c1	Pol kappa inh inconclusive, POLB inh inconclusive, POLI inh 28.2µM, POLH inh 20µM
O=c1oc(-c2cccnc2)nc2ccccc12	none
Cc1ccc(C)c(NC(=O)CSc2ncc(S(=O)(=O)c3ccc(C)c(Cl)c3)c(=O)[nH]2)c1	none (no result: WRN helicase inh)
COc1cc(/C=N\NC(=O)c2ccc(-c3ccccc3)cc2)cc(OC)c1O	Pol kappa inh inconclusive, POLB inh 25.1µM, FEN1 inhibitor inconclusive, POLI inh 31.6µM, POLH inh inconclusive
CC(C)(C)c1ccc(OCC(=O)NCc2ccco2)c(Br)c1	POLB inh inconclusive, POLI inh inconclusive, POLH inh 45µM
O=C(COC(=O)c1cccnc1Cl)NCc1ccco1	WRN helicase inh inconclusive, POLB inh 16µM, POLI inh inconclusive, POLH inh inconclusive
CCc1ccc(/C(C)=N/NC(=O)CNC(=O)/C=C/c2ccccc2OC)cc1	none
C(=C1C=c2ccccc2=C1)c1ccc(N=Nc2ccc(C=C3C=c4ccccc4=C3)cc2)cc1	none (no result: WRN helicase inh, POLB inh, POLH inh)
CCCCCCn1cnc2c(c1=O)c1nc3ccccc3nc1n2/N=C/c1ccco1	POLB inh 44.7µM, POLI inh inconclusive, POLH inh inconclusive
CC[C@H](C)[C@H](NC(=O)[C@H](C)NC(=O)[C@H](CC(=O)O)NC(=O)[C@H](CO)NC(=O)[C@@H](N)Cc1cnc[nH]1)C(=O)N[C@@H](Cc1ccccc1)C(=O)N[C@H](C(=O)N[C@@H](CCC(N)=O)C(=O)N[C@@H](CCC(N)=O)C(=O)N[C@@H](Cc1ccc(O)cc1)C(=O)N[C@@H](CO)C(=O)N[C@@H](CCCCN)C(=O)N[C@@H](CC(C)C)C(=O)N[C@@H](CC(C)C)C(=O)N[C@@H](C)C(=O)N[C@@H](CCCCN)C(=O)N[C@@H](CC(C)C)C(=O)N[C@@H](C)C(=O)N[C@@H](CC(C)C)C(=O)N[C@@H](CCC(N)=O)C(=O)N[C@@H](CCCCN)C(=O)N[C@@H](Cc1ccc(O)cc1)C(=O)N[C@@H](CC(C)C)C(=O)N[C@@H](C)C(=O)N[C@@H](CO)C(=O)N[C@H](C(=O)N[C@@H](CC(C)C)C(=O)NCC(=O)N[C@@H](CO)C(=O)N[C@@H](CCCNC(=N)N)C(=O)N[C@H](C(=O)N[C@@H](CO)C(=O)N1CCC[C@H]1C(=O)N1CCC[C@H]1C(=O)N1CCC[C@H]1C(N)=O)[C@@H](C)O)[C@@H](C)CC)[C@@H](C)O	none (no result: WRN helicase inh, POLB inh, FEN1 inhibitor, POLI inh, POLH inh)
CC(=O)Nc1ccc(S(=O)(=O)N2CCNC(=O)C2)cc1	none (no result: POLB inh)
CN(c1ccc(C(=O)NCc2ccco2)cc1)S(C)(=O)=O	none
CCn1c(SCC(=O)N/N=C/C(C)=C\c2ccco2)nnc1-c1ccccc1	Pol kappa inh inconclusive, POLB inh 28.2µM, POLI inh 44.7µM, POLH inh inconclusive
O=C(CCC(=O)N1CCN(c2ccc(O)cc2)CC1)c1cccs1	POLB inh inconclusive, POLI inh 70.8µM
O=C(CCNS(=O)(=O)c1ccc(Br)cc1)NCCc1ccccc1	none
Oc1c(Br)cc(Br)cc1/C=N/c1nc2c(s1)CCCC2	Pol kappa inh 79µM, WRN helicase inh inconclusive, POLI inh inconclusive, POLH inh inconclusive (no result: POLB inh)
CCCC[n+]1ccn(-c2nc3ccccc3nc2[N-]S(=O)(=O)c2cccs2)c1	POLB inh 17.8µM
Cc1ccc(OCC(=O)Nc2cc(NC(=O)COc3ccc(C)c(C)c3)cc(C(=O)O)c2)cc1C	POLB inh 50µM, FEN1 inhibitor inconclusive, POLH inh inconclusive
CC(=O)c1cc2c(cc1O)OC(C)(C)C=C2	none (no result: WRN helicase inh, POLB inh, FEN1 inhibitor, POLI inh, POLH inh)
COCCCNc1oc(-c2cccs2)nc1S(=O)(=O)c1ccc(C)cc1	POLB inh 39.8µM
COc1cccc(/C=C/c2nccc3ccccc23)c1OC	none (no result: WRN helicase inh, POLB inh, POLH inh)
CCCC(=O)Nc1ccc(S(=O)(=O)Nc2cc(C)nc(C)n2)cc1	none
Cc1ccc(C)n1Cc1ccc(C(=O)O)cc1	Pol kappa inh 1.26µM, WRN helicase inh 2.82µM, POLB inh 2.82µM, FEN1 inhibitor 3.98µM, POLI inh 0.708µM
CN1c2ccccc2C(C)(C)C12C=Cc1cc(O)ccc1O2 (configuration not stated)	none
O=C(COc1ccc2oc(-c3ccccc3)cc(=O)c2c1)NCc1ccco1	WRN helicase inh inconclusive, POLB inh 22µM, POLI inh inconclusive, POLH inh inconclusive
O=C(COC(=O)Cc1ccc(F)cc1)NCc1ccco1	Pol kappa inh inconclusive, POLB inh 22µM, POLI inh inconclusive, POLH inh inconclusive
CC(=O)Oc1cc2c3c(c1)/C(=C1/SC(=S)NC1=O)C(=O)N3C(C)(C)C=C2C	WRN helicase inh inconclusive, POLB inh inconclusive, FEN1 inhibitor inconclusive, POLI inh inconclusive, POLH inh 79.4µM
Cc1ccc(/C=C/C(=O)O)cc1S(=O)(=O)N1CCc2ccccc2C1	none
COc1ccc2nc3sc(C(=O)NCCN4CCc5ccccc5C4)cc3cc2c1	POLB inh 20µM, POLH inh inconclusive
CC(C)(C)N=Cc1c(O)ccc2oc3c(c12)CCCC3	POLI inh inconclusive, POLH inh 40µM
NS(=O)(=O)c1ccc(CCNc2nc3c(-c4cccc(F)c4)nnn3c3ccccc23)cc1	POLH inh inconclusive
Cc1cnc2ccccc2c1/C=C/c1ccc(N)cc1	none (no result: WRN helicase inh, POLB inh, POLH inh)
CCOc1cc(/C=C2\SC(=S)N(NS(=O)(=O)c3ccccc3)C2=O)ccc1O	WRN helicase inh 56.2µM, POLI inh inconclusive
COc1ccc2nc(/C(C#N)=C\c3ccc(C(=O)O)cc3)[nH]c2c1	WRN helicase inh inconclusive, POLH inh 22µM
N#C/C(=C\c1ccc(N2CCOCC2)o1)c1nc2ccccc2[nH]1	Pol kappa inh inconclusive, WRN helicase inh 50.1µM, POLB inh inconclusive, FEN1 inhibitor inconclusive, POLH inh inconclusive
CC(C)C[C@H](NC(=O)[C@H](CCCCN)NC(=O)[C@H](CCC(N)=O)NC(=O)[C@H](Cc1cnc[nH]1)NC(=O)[C@H](Cc1cnc[nH]1)NC(=O)[C@@H](N)C(C)C)C(=O)N[C@H](C(=O)N[C@@H](Cc1ccccc1)C(=O)N[C@@H](Cc1ccccc1)C(=O)N[C@@H](C)C(=O)N[C@@H](CCC(=O)O)C(=O)N[C@@H](CC(=O)O)C(=O)N[C@H](C(=O)NCC(=O)N[C@@H](CO)C(=O)N[C@@H](CC(N)=O)C(=O)N[C@@H](CCCCN)C(=O)O)C(C)C)C(C)C	none (no result: WRN helicase inh, POLB inh, FEN1 inhibitor, POLI inh, POLH inh)
CCNc1ccc(/C=C2\C=Cc3ccccc32)cc1	none (no result: WRN helicase inh, POLB inh, POLH inh)
COc1ccccc1N1CCN(C(=O)Nc2cn(CC(C)C)c(=O)c3ccccc23)CC1	none (no result: WRN helicase inh)
CCN(CC)CCCNC(=O)c1ccc2c(c1)N(Cc1c(F)cccc1Cl)C(=O)c1ccccc1S2	none (no result: WRN helicase inh)
O=C(O)c1ccc(NC2=C(n3nnc4ccccc43)C(=O)c3ccccc3C2=O)cc1	POLI inh 40µM
Cn1sc(=O)n(Cc2ccccc2)c1=O	none (no result: WRN helicase inh, POLB inh, FEN1 inhibitor, POLI inh, POLH inh)
O=c1c(NCCc2ccc(Cl)cc2)nccn1-c1ccccc1	none (no result: WRN helicase inh)
Cc1cc(C)c2nc(-c3ccccn3)cc(C(=O)NCc3cc(C)n(C)n3)c2c1	POLB inh 40µM

Bioassay records from PubChem BioAssay.
